Source: PubChem BioAssay (NCATS)
Unmarked numbers belong to inactive results. Records with an inconclusive call do not appear. Activity calls are given as the source filed them. Unless noted, calls follow the shape of the dose curve; as a rule, active = well fitted curve in either direction with a large enough effect (not every such curve was filed as active); inconclusive = small, poorly fitted or top-dose-only effect, or another doubt; inactive = flat fitted curve, though single readings scatter.

Experiments:
[1] = molecular target: Lysosomal acid glucosylceramidase (Homo sapiens) (UniProt P04062); assay: Glucocerebrosidase-p2 (AID 348; in the data active = potency below about 10 µM; also: potency is read from the fitted curve at half-maximal effect); conditions: purified GBA, blue fluorogenic substrate, 40 min
Lysosomal acid glucosylceramidase (Homo sapiens), sequence (P04062 whole entry, looked up): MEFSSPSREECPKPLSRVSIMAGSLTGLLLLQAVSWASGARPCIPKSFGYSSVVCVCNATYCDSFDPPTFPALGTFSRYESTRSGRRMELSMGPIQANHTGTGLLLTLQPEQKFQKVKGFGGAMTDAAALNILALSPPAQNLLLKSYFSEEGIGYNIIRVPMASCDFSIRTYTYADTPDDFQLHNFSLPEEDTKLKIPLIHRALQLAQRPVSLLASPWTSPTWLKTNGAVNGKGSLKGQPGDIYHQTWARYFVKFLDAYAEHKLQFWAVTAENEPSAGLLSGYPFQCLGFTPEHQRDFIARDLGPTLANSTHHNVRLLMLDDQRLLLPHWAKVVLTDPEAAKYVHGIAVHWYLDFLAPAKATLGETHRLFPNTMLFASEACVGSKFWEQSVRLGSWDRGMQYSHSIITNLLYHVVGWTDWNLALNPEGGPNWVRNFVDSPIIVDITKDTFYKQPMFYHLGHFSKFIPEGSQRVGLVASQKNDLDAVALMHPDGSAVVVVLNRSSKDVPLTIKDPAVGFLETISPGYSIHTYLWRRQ
Method in brief: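 Normal human glucocerebrosidase (0.2 nM) with blue fluorogenic substrate (80 uM final) in citrate/phosphate pH 5.9 with 10mM sodium taurocholate, 0.01% tween-20; 40 min RT, NaOH/glycine stop; fluorescence Ex 365/Em 440; AC50 from a titration from 0.6 nM upwards.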

[2] = AP1 Signaling Pathway (AID 357); conditions: ME-180 AP-1-bla reporter, EGF-induced, beta-lactamase ratio, 5 h; at 7.69 µM (top of the series) unless noted;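 also: ME-180 reporter cells stimulated with EGF at its EC50 level; % is scaled to controls: 0 for no effect and ±100 for the full control effect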
Method in brief: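 Titration-series screen for positive or negative modulators of EC50 EGF-induced signaling in ME-180 cells carrying an AP-1-driven beta-lactamase reporter. After 5 hours at 37 degrees Celsius, CCF4 460nm/530nm emission ratio gave %Activity; AC50 values derived.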

[3] = molecular target: Cytochrome P450 1A2 (Homo sapiens) (UniProt P05177); assay: p450-cyp1a2 (AID 410; calls by dose curve; also: potency is read from the fitted curve at half-maximal effect;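 as to activity change, negative = inhibition: -100% = full effect of reference inhibitor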); conditions: recombinant CYP1A2, luciferin-ME demethylation, luminescence; series mostly up to 57 µM
Cytochrome P450 1A2 (Homo sapiens), sequence (P05177 whole entry, looked up): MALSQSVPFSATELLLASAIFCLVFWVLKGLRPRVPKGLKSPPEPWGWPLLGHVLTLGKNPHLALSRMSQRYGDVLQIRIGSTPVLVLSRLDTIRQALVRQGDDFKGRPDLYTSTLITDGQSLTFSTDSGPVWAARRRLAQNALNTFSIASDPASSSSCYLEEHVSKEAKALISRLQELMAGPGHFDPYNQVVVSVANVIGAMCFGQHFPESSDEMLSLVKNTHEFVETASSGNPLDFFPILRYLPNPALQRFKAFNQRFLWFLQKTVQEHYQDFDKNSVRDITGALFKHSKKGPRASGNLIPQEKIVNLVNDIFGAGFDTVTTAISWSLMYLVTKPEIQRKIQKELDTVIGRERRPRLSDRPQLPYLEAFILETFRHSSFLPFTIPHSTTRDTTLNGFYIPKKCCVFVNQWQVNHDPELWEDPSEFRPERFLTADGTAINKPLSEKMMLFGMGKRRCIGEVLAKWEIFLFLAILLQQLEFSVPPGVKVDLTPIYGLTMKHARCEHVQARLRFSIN
Method in brief: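 Luminescent demethylation readout: Luciferin-ME (100uM, equal to Km) turned over by 20nM CYP1A2 for 60 min at room temperature after NADPH regeneration addition, following 10 min compound preincubation. Normalization used 57 uM furafylline as full inhibition.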

[4] = NFAT Signaling Pathway (AID 444); conditions: Jurkat NFAT-bla M1, carbachol, beta-lactamase ratio, 5 h; at 7.69 µM (top of the series) unless noted;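 also: carbachol stimulus at about its EC50 of 1 µM final; % is scaled to controls: 0 for no effect and ±100 for the full control effect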
Method in brief: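 Jurkat cells with NFAT-driven β-lactamase reporter and co-expressed M1 receptor, stimulated with carbachol (final 1 uM, ~EC50), compound titration, 5 h at 37 °C. CCF4 loaded 1 h at RT; 460/530 nm ratio gave %activity and AC50.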

[5] = Stat Signaling Pathway (AID 446); conditions: ME-180 SIE beta-lactamase reporter, IL-6 stimulated, 5 h; at 7.69 µM (top of the series) unless noted;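 also: ME-180 cervical cancer cells given 40 pM IL-6 alongside compound; SIE-controlled beta-lactamase reporter measured as 460/530 nm FRET emission ratio; % is scaled to controls: 0 for no effect and ±100 for the full control effect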
Method in brief: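 Emission at 460 and 530 nm (excitation 405 nm) reports SIE-controlled beta-lactamase in ME-180 cells. Cells received compound with 40 pM IL-6 for 5 hrs at 37 C; data scaled between 300 pM IL-6 and 125 nM JAK-inhibitor controls.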

[6] = molecular target: Glucocorticoid receptor (Homo sapiens) (UniProt P04150); assay: GR-GFP Redistribution (AID 450;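 active = compounds whose dose series gives a full or clear partial fitted curve of increased nuclear translocation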; also: potency is read from the fitted curve at half-maximal effect); conditions: U2OS GR-GFP nuclear translocation, laser cytometry, 2 h
Glucocorticoid receptor (Homo sapiens), sequence (P04150 whole entry, looked up, the tested form may be a part): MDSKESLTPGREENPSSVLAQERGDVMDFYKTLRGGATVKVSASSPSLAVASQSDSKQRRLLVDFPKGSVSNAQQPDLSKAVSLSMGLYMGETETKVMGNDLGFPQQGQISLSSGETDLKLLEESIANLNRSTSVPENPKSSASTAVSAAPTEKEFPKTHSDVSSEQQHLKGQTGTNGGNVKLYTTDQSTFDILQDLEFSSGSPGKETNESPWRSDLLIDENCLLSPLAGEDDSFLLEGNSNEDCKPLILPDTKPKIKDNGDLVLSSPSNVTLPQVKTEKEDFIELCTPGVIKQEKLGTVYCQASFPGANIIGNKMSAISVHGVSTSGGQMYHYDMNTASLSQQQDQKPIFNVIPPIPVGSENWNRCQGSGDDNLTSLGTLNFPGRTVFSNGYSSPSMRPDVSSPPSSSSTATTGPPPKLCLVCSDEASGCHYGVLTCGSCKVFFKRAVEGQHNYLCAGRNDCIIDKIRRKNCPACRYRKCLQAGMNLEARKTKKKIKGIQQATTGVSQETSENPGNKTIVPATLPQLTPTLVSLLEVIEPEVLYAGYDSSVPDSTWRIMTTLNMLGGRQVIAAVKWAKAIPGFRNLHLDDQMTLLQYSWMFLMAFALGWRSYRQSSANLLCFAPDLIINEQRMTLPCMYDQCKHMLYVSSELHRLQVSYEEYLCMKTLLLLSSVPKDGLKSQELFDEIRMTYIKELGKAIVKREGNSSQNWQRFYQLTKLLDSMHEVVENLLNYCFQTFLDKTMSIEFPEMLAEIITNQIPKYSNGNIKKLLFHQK

[7] = molecular target: Glucocorticoid receptor (Homo sapiens) (UniProt P04150); assay: GR-EFC Redistribution (AID 451; calls by dose curve; also: potency is read from the fitted curve at half-maximal effect); conditions: CHO-K1 GR-EFC translocation, beta-gal luminescence, 2 h
Method in brief: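 CHO-K1 cells expressing nuclear EA and GR-ED fragments of b-gal; compounds titrated up to 46 uM final, 2 h at 37 C. GR nuclear translocation read as complemented b-gal luminescence after 1 h RT detection.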

[8] = molecular target: Mitogen-activated protein kinase 10 (Mus musculus) (UniProt Q61831); assay: JNK3 AlphaScreen Assay (AID 530); conditions: JNK3 lysate, c-Jun phosphorylation; series mostly up to 57.1 µM;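 also: kinase came from lysate of stimulated human HepG2 cells; signal reports phosphorylation of biotinylated GST-cJun 1-79 at Ser73 with 10 µM ATP; % is scaled to controls: 0 for no effect and ±100 for the full control effect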
Method in brief: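 Activity was read by AlphaScreen after JNK3-containing HepG2 lysate (cytokine pre-activated) phosphorylated biotinylated GST-cJun with 10 uM ATP at room temperature. Phospho-Ser73 cJun antibody with Protein-A acceptor beads provided detection.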

[9] = Confirmation and Secondary Assay for Modulators of Hemoglobin Beta Chain Splicing at IVS2 705 locus (AID 930; active = well fitted curve in the direction sought with a large enough effect; an effect the other way counts as inactive or inconclusive;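 also: HeLa cells stably expressing the EGFP-705 splicing reporter; GFP fluorescence per well restored by corrected splicing of the IVS2-705 intron in EGFP; % of control where 0% means no effect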); conditions: HeLa EGFP-705 splicing reporter, GFP fluorescence, 48 h; series mostly up to 38.3 µM
Method in brief: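 HeLa cells stably carrying EGFP interrupted by mutant beta-globin intron 2 (IVS2-705) treated 2 days at 37C with compound; 500 nM antisense PNA as control. Correct splicing read as total peak GFP intensity per well by laser-scanning cytometry.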

[10] = molecular target: Ubiquitin carboxyl-terminal hydrolase 1 (Homo sapiens) (UniProt O94782); assay: Inhibitors of USP1/UAF1: Pilot qHTS (AID 504865; active = well fitted curve in the direction sought with a large enough effect; an effect the other way counts as inactive or inconclusive;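 also: rhodamine fluorescence freed from ubiquitin-rhodamine substrate followed over time; top concentration of the series differs between compounds; % is scaled to controls: 0 for no effect and ±100 for the full control effect; nearly all actives have a fitted effect of over 35% in size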); conditions: purified USP1/UAF1, Ub-rhodamine cleavage fluorescence; series mostly up to 54.9 µM
Method in brief: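 Kinetic fluorescence assay: 1nM USP1/UAF1, 15 min compound preincubation, then 150nM Ub-Rho; 480/540 nm.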

[11] = Primary qHTS for small molecule stabilizers of the endoplasmic reticulum resident proteome: Secreted ER Calcium Modulated Protein (SERCaMP) assay (AID 1508630; active = well fitted curve in the direction sought with a large enough effect; an effect the other way counts as inactive or inconclusive; also: % is scaled to controls: 0 for no effect and ±100 for the full control effect); conditions: SH-SY5Y GLuc-SERCaMP (Gaussia luciferase released on ER calcium loss) secretion, thapsigargin, luminescence; series mostly up to 38.4 µM
Method in brief: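 The SH-SY5Y reporter protocol was run at 3 concentrations up to 38.3 uM (primary) or 11 concentrations (follow-up): 16 h compound, 100 nM thapsigargin for 4 h, then extracellular luciferase luminescence.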

[12] = molecular target: 3',5'-cyclic-AMP phosphodiesterase 4B (Homo sapiens) (UniProt Q07343); assay: qHTS Assay for Inhibitors of PDE-IV (AID 607; active = well fitted activation curve with a large enough effect in the main read-out, with a control signal flat, not every such curve was filed as active; also: % of control where 0% means no effect); conditions: HEK293 ACTOne CNG channel cells, membrane potential fluorescence; series mostly up to 22.9 µM
3',5'-cyclic-AMP phosphodiesterase 4B (Homo sapiens), sequence (Q07343 whole entry, looked up): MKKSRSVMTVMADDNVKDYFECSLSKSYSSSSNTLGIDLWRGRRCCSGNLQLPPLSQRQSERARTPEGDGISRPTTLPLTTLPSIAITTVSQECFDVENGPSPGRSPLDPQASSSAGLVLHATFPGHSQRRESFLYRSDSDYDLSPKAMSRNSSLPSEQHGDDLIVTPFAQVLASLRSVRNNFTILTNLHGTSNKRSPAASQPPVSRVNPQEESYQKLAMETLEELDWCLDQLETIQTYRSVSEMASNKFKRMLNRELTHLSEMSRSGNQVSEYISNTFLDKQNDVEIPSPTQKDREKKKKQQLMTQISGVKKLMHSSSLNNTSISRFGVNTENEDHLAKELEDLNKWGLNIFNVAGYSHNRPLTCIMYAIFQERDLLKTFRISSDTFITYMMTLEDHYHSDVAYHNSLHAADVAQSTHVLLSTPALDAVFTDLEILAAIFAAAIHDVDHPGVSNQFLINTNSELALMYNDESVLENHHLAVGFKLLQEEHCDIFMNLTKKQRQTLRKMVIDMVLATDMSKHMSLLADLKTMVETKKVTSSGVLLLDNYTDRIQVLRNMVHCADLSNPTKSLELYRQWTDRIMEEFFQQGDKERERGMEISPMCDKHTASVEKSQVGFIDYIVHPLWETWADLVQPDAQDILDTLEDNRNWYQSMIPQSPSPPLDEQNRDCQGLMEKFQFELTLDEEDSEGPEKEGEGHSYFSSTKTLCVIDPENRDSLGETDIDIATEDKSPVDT
Method in brief: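 The readout is membrane depolarisation from a cAMP-sensing CNG channel, detected with a potential dye at ex 535/em 590. Cells were HEK293-derived (endogenous PDE-IV) at 1000 cells/well, titrated up to 22.9 uM final.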

[13] = molecular target: Cytochrome P450 3A4 (Homo sapiens) (UniProt P08684); assay: qHTS Assay for Activators of Cytochrome P450 3A4 (AID 885; active = well fitted curve in the direction sought with a large enough effect; an effect the other way counts as inactive or inconclusive; also: nearly all actives have a fitted effect of over 65% in size); conditions: recombinant CYP3A4, Luciferin-PPXE luminescence, 60 min; series mostly up to 57.1 µM
Cytochrome P450 3A4 (Homo sapiens), sequence (P08684 whole entry, looked up): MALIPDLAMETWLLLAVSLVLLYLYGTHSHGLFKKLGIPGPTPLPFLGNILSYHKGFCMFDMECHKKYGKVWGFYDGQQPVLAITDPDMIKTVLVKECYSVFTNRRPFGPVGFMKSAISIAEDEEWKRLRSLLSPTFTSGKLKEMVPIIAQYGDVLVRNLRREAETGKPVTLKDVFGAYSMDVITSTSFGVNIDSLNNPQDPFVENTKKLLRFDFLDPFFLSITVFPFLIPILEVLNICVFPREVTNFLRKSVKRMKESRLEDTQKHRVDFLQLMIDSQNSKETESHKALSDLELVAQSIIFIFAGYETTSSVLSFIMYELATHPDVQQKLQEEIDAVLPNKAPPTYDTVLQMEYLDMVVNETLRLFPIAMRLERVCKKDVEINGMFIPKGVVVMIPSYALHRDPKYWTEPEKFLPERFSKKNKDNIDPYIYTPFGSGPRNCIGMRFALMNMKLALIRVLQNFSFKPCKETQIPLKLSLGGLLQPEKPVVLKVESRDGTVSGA
Method in brief: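 Activators are scored by enhanced luminescence from CYP3A4 conversion of luciferin-PPXE (25uM, equal to KM) to luciferin, after 60 min at RT with an NADPH-regenerating system.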

[14] = qHTS Assay for Identification of Small Molecule Agonists for Hypoxia Response Element Signaling Pathway (AID 914; active = well fitted activation curve with a large enough effect in the signal ratio, with a control signal flat, not every such curve was filed as active; the % refers to the signal ratio; also: % of control where 0% means no effect); conditions: ME-180 (cervical carcinoma) HRE-bla reporter, beta-lactamase ratio, CoCl2, 17 h; activation: active compounds read high
Method in brief: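 HRE-bla ME-180 cells with beta-lactamase reporter under hypoxia response element, compounds with EC50 CoCl2 for 17 hours at 37 C. CCF4 substrate, 460nm/530nm emission ratio gave %Activity; AC50 from titration series.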

[15] = molecular target: Cytochrome P450 2C9 (Homo sapiens) (UniProt P11712); assay: qHTS Assay for Inhibitors and Substrates of Cytochrome P450 2C9 (AID 883; active = well fitted curve in the direction sought with a large enough effect; an effect the other way counts as inactive or inconclusive; also: nearly all actives have a fitted effect of over 60% in size; also: potency is read from the fitted curve at half-maximal effect); conditions: recombinant CYP2C9, luciferin-H luminescence, 60 min; series mostly up to 57.1 µM
Cytochrome P450 2C9 (Homo sapiens), sequence (P11712 whole entry, looked up): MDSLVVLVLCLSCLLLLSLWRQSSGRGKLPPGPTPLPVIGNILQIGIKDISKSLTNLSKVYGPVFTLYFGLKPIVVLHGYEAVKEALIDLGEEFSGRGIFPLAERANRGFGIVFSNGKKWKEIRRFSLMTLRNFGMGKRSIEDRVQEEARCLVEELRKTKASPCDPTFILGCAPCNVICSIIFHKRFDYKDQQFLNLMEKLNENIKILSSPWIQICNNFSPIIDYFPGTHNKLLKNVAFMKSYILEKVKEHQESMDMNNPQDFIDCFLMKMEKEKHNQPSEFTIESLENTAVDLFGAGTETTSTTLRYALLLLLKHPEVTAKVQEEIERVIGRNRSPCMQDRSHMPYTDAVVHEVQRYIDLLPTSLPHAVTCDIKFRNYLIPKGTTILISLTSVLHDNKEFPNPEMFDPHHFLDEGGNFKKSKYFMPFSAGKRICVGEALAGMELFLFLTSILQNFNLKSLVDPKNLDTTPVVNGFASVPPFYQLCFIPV
Method in brief: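 10nM CYP2C9 + 100uM Luciferin-H (=KM), 25mM KPO4; cpd 10 min 37C; NADPH regen, 60 min 37C; stop/detect with P450 Glo-Buffer 20 min; luminescence. Norm. to 57uM sulphaphenazole as full inhibition.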

[16] = molecular target: Cytochrome P450 2D6 (Homo sapiens) (UniProt P10635); assay: qHTS Assay for Inhibitors and Substrates of Cytochrome P450 2D6 (AID 891; active = well fitted curve in the direction sought with a large enough effect; an effect the other way counts as inactive or inconclusive;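 also: luciferin methyl ether substrate demethylated by CYP2D6 with NADPH regeneration; % is scaled to controls: 0 for no effect and ±100 for the full control effect; nearly all actives have a fitted effect of over 60% in size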); conditions: recombinant CYP2D6, luciferin-ME EGE luminescence; series mostly up to 57.1 µM
Cytochrome P450 2D6 (Homo sapiens), sequence (P10635 whole entry, looked up): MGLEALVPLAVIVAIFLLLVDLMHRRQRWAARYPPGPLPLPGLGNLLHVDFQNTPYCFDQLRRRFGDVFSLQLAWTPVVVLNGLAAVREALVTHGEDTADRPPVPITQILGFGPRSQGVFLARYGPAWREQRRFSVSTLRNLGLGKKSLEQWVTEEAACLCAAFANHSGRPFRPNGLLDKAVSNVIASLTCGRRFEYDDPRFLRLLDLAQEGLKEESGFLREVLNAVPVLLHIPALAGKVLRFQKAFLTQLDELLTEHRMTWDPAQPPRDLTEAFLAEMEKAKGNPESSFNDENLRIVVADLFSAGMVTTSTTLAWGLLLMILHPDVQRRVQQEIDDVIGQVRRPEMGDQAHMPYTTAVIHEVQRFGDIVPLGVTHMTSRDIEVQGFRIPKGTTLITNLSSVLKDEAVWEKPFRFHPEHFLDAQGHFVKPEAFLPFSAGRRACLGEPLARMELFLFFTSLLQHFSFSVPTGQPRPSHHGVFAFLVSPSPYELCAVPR
Method in brief: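 Luminescent read-out of luciferin formed by 5 nM human CYP2D6 demethylating 30 uM Luciferin-ME EGE (Km level) over 60 min at room temperature after NADPH regeneration addition. Data normalized to full inhibition by 1.43 uM quinidine.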

[17] = molecular target: Cytochrome P450 2C19 (Homo sapiens) (UniProt P33261); assay: qHTS Assay for Inhibitors and Substrates of Cytochrome P450 2C19 (AID 899; active = well fitted curve in the direction sought with a large enough effect; an effect the other way counts as inactive or inconclusive; also: % is scaled to controls: 0 for no effect and ±100 for the full control effect; nearly all actives have a fitted effect of over 60% in size); conditions: recombinant CYP2C19, luciferin-H EGE luminescence; series mostly up to 57.1 µM
Cytochrome P450 2C19 (Homo sapiens), sequence (P33261 whole entry, looked up): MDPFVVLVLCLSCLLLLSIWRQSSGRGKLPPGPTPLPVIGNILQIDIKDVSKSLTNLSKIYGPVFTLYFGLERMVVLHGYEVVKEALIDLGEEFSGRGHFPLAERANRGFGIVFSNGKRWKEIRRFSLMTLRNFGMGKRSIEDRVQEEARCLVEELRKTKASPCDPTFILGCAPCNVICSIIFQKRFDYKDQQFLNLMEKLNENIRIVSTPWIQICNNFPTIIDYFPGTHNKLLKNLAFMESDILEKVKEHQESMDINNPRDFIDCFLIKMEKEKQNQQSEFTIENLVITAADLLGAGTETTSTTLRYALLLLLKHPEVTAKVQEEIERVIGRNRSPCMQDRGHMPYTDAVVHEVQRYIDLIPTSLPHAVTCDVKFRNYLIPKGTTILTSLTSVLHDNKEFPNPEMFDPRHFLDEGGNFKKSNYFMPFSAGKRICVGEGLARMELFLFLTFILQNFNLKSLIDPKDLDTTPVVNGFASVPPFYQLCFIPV
Method in brief: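 Luminescent read-out of luciferin formed from Luciferin-H EGE (10uM, equal to KM). Enzyme 5nM in 50mM KPO4; compound added, 10 min at 37C, then NADPH regenerating system for 60 min at 37C. Full inhibition defined by 57uM ketoconazole.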

[18] = molecular target: Cytochrome P450 3A4 (Homo sapiens) (UniProt P08684); assay: qHTS Assay for Inhibitors and Substrates of Cytochrome P450 3A4 (AID 884; active = well fitted curve in the direction sought with a large enough effect; an effect the other way counts as inactive or inconclusive; also: % is scaled to controls: 0 for no effect and ±100 for the full control effect; nearly all actives have a fitted effect of over 50% in size); conditions: recombinant CYP3A4, Luciferin-PPXE luminescence; series mostly up to 57.1 µM
Method in brief: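 Luminescent readout of luciferin produced by CYP3A4 (20 nM) dealkylation of Luciferin-PPXE, 25 uM (its KM). NADPH-driven reaction ran 60 min at RT after 10 min compound preincubation; data scaled to 57 uM ketoconazole as 100% inhibition.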

SMILES	Potency [1] [µM]	activity change, negative = inhibition [2] [%]	Potency [3]	activity change, negative = inhibition [4] [%]	activity, negative = inhibition [5] [%]	Potency [6] [µM]	Potency [7] [µM]	Potency [8]	outcome [9]	Potency [10]	outcome [11]	Potency [12]	Potency [13]	activation [14] [%]	Potency [15]	Potency [16]	Potency [17]	Potency [18]
N#Cc1cccc(-c2nc(Nc3ccccc3)c3ccccc3n2)c1	> 11.4	3.06	1.26 µM (active)	15.5	8.9	> 46	> 46	inactive	inactive	inactive	inactive	–	–	–	–	–	–	–
O=c1c(CCc2ccccc2)nc2cnc(N3CCOCC3)nc2n1Cc1ccc(F)cc1	> 11.4	-10.7	10 µM (active)	-2.42	17.6	> 9.22	> 46	inactive	–	–	inactive	–	–	–	–	–	–	–
O=c1c(CCc2ccccc2)nc2cncnc2n1C1CC1	> 11.4	-0.738	6.31 µM (active)	-8.26	-4.39	> 9.22	> 46	inactive	–	–	inactive	inactive	inactive	6.89	–	–	–	–
COc1ccc(-n2c(=O)c(CCc3ccccc3)nc3cnc(N(C)C)nc32)cc1	> 11.4	0.546	3.16 µM (active)	-2.06	0.00123	> 9.22	> 46	inactive	–	–	inactive	inactive	inactive	10.3	–	–	–	–
COc1ccc(NC(=O)N2CC3(CCN(C(=O)c4cnccn4)CC3)C2)cc1	> 11.4	0.0652	inactive	15.4	4.6	–	> 46	inactive	–	–	inactive	inactive	–	–	–	–	–	–
COCC(=O)N1CCC2(CC1)CN(C(=O)Nc1ccccc1)C2	> 11.4	7.47	12.6 µM (active)	18.9	-7.39	–	> 46	inactive	–	–	inactive	inactive	–	–	1.58 µM (active)	–	–	–
O=C(Nc1ccccc1)N1CC2(CCN(C(=O)c3cnccn3)CC2)C1	> 11.4	-11.2	20 µM (active)	4.45	2.96	–	> 46	inactive	–	–	inactive	inactive	–	–	–	–	–	–
Cn1cccc1C(=O)N1CCC2(CCCN(c3ncccn3)C2)CC1	> 11.4	7.97	inactive	2.93	-5.18	–	> 46	inactive	–	–	inactive	inactive	–	–	inactive	inactive	inactive	–
O=C(c1cnccn1)N1CCC2(CCCN(c3ncccn3)C2)CC1	> 11.4	-8.6	inactive	13.2	-0.387	–	> 46	inactive	–	–	inactive	inactive	–	–	–	–	–	–
O=C(c1csnn1)N1CCC2(CCN(Cc3nccs3)CC2)CC1	> 11.4	-7.97	inactive	-13.7	-2.3	–	> 46	inactive	–	–	inactive	inactive	–	–	–	–	–	–
O=C(c1cnccn1)N1CCC2(CC1)CN(Cc1nccs1)C2	> 11.4	-5.34	inactive	-5.05	-2.27	–	> 46	inactive	–	–	inactive	inactive	–	–	–	–	–	–
O=C(c1cnccn1)N1CCC2(CCCN(c3ccc(-c4ccccc4)cc3)C2)CC1	> 11.4	-27.9	25.1 µM (active)	-14.8	8.97	–	> 46	inactive	–	–	inactive	inactive	–	–	–	–	–	–
Cc1noc(C)c1C(=O)N1CCC[C@@]2(CCN(Cc3ccc(C#N)cc3)C2)C1	> 11.4	-6.54	inactive	17.1	6.11	–	> 46	inactive	–	–	inactive	inactive	–	–	inactive	inactive	inactive	inactive
O=S(=O)(c1ccccc1)N1CCC2(CC1)CN(Cc1nccs1)C2	> 11.4	11.1	inactive	-29.2	9.77	–	> 46	inactive	–	–	inactive	inactive	–	–	–	–	–	–
O=C(c1cc(C(F)(F)F)cc(C(F)(F)F)c1)N1CCC2(CC1)CN(c1ncccn1)C2	> 11.4	-14.3	inactive	31	1.12	–	> 46	inactive	–	–	inactive	inactive	–	–	inactive	inactive	–	–
